According to ChEMBL document CHEMBL4513216, “Probing the Open Global Health Chemical Diversity Library for Multistage-Active Starting Points for Next-Generation Antimalarials” (ACS Infect Dis, 2020):
Out of some 68,000 compounds screened, about 2,700 (4%) showed an effect of 50% or more. Many of the other results were omitted from the sample, so strong results are more common in it than they were.

Tested on: Plasmodium berghei
Test: Screen against P. berghei liver stage (PbLuc), transformed with Luciferase, at 2uM
Assay type: functional, HepG2
Conditions: tested at 2 uM

Row | Structure (SMILES) | INHIBITION [%]
1 | Cc1cc(C2CCCN2Cc2cccc(C(=O)Nc3nccs3)c2)no1 (centres undefined) | 2.7
2 | COc1ccc(CC(=O)N2CC[C@@H]3[C@H](CC2)N(C)CCS3(=O)=O)cc1 | 24.64
3 | COCCN(C)Cc1cc(Cl)ccc1OCC(O)CN1CCCCCC1 (centres undefined) | -55.56
4 | CNC(=O)c1cccc(CNC(C)c2ccc(F)cc2N(C)C)c1 (centres undefined) | 55.25
5 | Cc1ccc(C(=O)NCCCNS(C)(=O)=O)cc1-n1cccc1 | 54.49
6 | CCc1ccc(C2CCCCCN2C(=O)CNC(=O)C2CC2)o1 (centres undefined) | -1.21
7 | O=C(NCc1nnc2n1CCC2)N1CCc2sccc2C1 | 15.67
8 | CC(C)NC(=O)N1Cc2nccn2CC(COc2cccnc2)C1 (centres undefined) | 27.08
9 | CC(C)Oc1ncc(C(=O)N2CCCC(C(=O)O)C2)cc1Cl (centres undefined) | 0.51
10 | O=C(Cn1cc(C(=O)O)ccc1=O)NCc1ccc(F)cc1Cl | 9.27
11 | O=c1c(NCCNCCO)c(N2CCN(c3ccccc3)CC2)c1=O | -11.72
12 | Cc1noc(COCC(=O)N2CCCC(c3nccs3)C2)n1 (centres undefined) | -7.96
13 | COc1cc(C(=O)O)cc(I)c1OCC(=O)NCCc1ccccc1 | 56.69
14 | CS(=O)(=O)c1cn[nH]c1C1CCCCN1C(=O)c1cnccn1 (centres undefined) | 17.39
15 | Cc1ccc(C(=O)NCC(O)c2cccc(F)c2)c(=O)[nH]1 (centres undefined) | -7.13
16 | CCc1c(C(=O)N2CC(C)OC(C)(C)C2)cnn1-c1ccccn1 (centres undefined) | 24.23
17 | COCc1cnc2n1CCN(C(=O)c1cnc3ccccc3c1)C2C (centres undefined) | -17.69
18 | c1ccc(Oc2cccc(OC34CCCN(CC3)C4)c2)cc1 (centres undefined) | 43.72
19 | CO[C@H]1CN(C(=O)OC(C)(C)C)CC1NCc1ccco1 (some centres undefined) | 32.73
20 | COc1ccccc1C1=NOC(CC2(C(=O)O)CCOCC2)C1 (centres undefined) | 8.89
21 | Cc1cc(C(=O)N2CCCC(c3ccc(C(=O)O)cc3)C2)c(C)o1 (centres undefined) | -56.9
22 | Cc1nonc1CN(C)c1nc(-c2ccco2)nc2c1CCN(C)CC2 | 38.91
23 | CCS(=O)(=O)N1CCC(c2cc3n(n2)[C@@H](C(F)(F)F)C[C@@H](C)N3)CC1 | -22.38

Row | Structure (SMILES) | INHIBITION [%]
24 | Cc1nnc(CN(Cc2cccc(Br)c2)C2CC2)o1 | -21.25
25 | Cc1oc(C(=O)O)cc1S(=O)(=O)Nc1ccc(Cl)c(Cl)c1 | 16.79
26 | Cc1ccsc1CNC1CCCN(Cc2noc(C3CC3)n2)C1 (centres undefined) | 17.59
27 | CCn1cc(NC(=O)C2CCN(Cc3noc(C(C)C)n3)CC2)cn1 | -8.7
28 | Cc1cc2nc(SCC(=O)N3CCOCC3)n(CCC(C)C)c(=O)c2[nH]1 | 44.15
29 | COCCc1noc(CN2CC(C)(c3ccccc3)CCC2=O)n1 (centres undefined) | -12.84
30 | CS(=O)(=O)N1CCO[C@@H]2CCN(C(=O)c3cccs3)CC[C@H]21 | 51.36
31 | CCOc1ccccc1OC1CCN(C(=O)c2cnsn2)CC1 | 14.06
32 | CCN1CCC(NC(=O)CN2CCCC2Cn2nc(C)nc2C)CC1 (centres undefined) | -2.82
33 | COCCCNc1ncc(-c2cccc(F)c2)c(-c2nccn2C)n1 | -18.57
34 | COc1ccc(C(C(=O)O)N2CCC(Cn3cccn3)CC2)cc1F (centres undefined) | 15.46
35 | CCN1CCN(C(=O)NC(C)c2noc(-c3ccccc3)n2)CC1 (centres undefined) | 88.75
36 | COc1cc(C2c3c(n[nH]c3C)N=C3COC(=O)C32)cc(Br)c1O (centres undefined) | 37.18
37 | CCNC(=O)c1ncn2c1CN(C)S(=O)(=O)c1ccccc1-2 | -64.43
38 | NCc1cn(CC2CCCN(C(=O)NCc3ccc(Cl)cc3)C2)nn1 (centres undefined) | 62.51
39 | CNC(=O)CN(C)c1cncc(OCc2ccccc2)n1 | -22.24
40 | CCS(=O)(=O)CCCOc1nc(-c2ccccc2Cl)no1 | -5.27
41 | Cc1ccc(C(=O)NS(=O)(=O)c2cccc3cnccc23)c(=O)[nH]1 | -14.17
42 | CC(C)(C)c1n[nH]cc1CNC1CCC(C(F)(F)F)CC1 (centres undefined) | 64.92
43 | O=C(O)c1nnn(-c2ccc(C(F)(F)F)cc2)c1-c1ccncc1 | -40.92
44 | CCCOc1cc(CNC(=O)Nc2ccc(C)cc2)ccn1 | 5.88
45 | CN1CC(=O)N(c2cnn(C)c2)CC12CCN(C(=O)c1ccsc1)C2 (centres undefined) | -6.94
46 | O=C(CCCc1cn[nH]c1)N1C[C@@H](CN2CCCCCC2)[C@@H](CO)C1 | -5.41

Row | Structure (SMILES) | INHIBITION [%]
47 | CC1=C[C@@H](CC#N)[C@H](C(C)C)C[C@H]1CC(=O)N1CCN(C)CC1 | 62.8
48 | CS(=O)(=O)NCc1cncc2c1CCN(CC1CCOC1)C2 (centres undefined) | 52.05
49 | O=C(CSc1nnc[nH]1)NCc1sccc1Br | 32.1
50 | Cc1ccc(CC(=O)N2CCCC(c3ccn[nH]3)C2)cn1 (centres undefined) | -5.3
51 | Cc1nc(N2CCCC2)nc2c1CCN(C(=O)CC1CCCC1)CC2 | 1.33
52 | Cc1ccsc1C(=O)NC1CCN(c2cnn(C)c2)C1=O (centres undefined) | 20.14
53 | c1ccc(C2CCCN(Cc3cc4n(n3)CCNC4)CC2)cc1 (centres undefined) | 9.57
54 | O=C(c1cccnc1O)N1CCN(Cc2ccccc2F)CC1 | -24.15
55 | CCC(C)c1csc(NC(=O)Cc2csc(-c3nnc[nH]3)n2)n1 (centres undefined) | -5.58
56 | Cc1cc(CN2CCc3nn(C)c(=O)cc3C2)on1 | -2.31
57 | CSc1ccc(OC(C)C(=O)Nc2c(C)n[nH]c2C)cc1 (centres undefined) | 3.5
58 | COCCNC(=O)[C@H]1C[C@@H]2CCN(c3nncs3)C[C@H]2O1 | 21.08
59 | CN(Cc1ccsc1)C(=O)Nc1ccc(S(C)(=O)=O)cc1 | -12.75
60 | CCOC(=O)NC(CNC(=O)c1cn(C)cn1)CC(C)C (centres undefined) | 60.9
61 | CN(Cc1ccccc1)C1(C(=O)NC(CO)CO)Cc2ccccc2C1 | 31.35
62 | CC(=O)N1C(CN2CCCC2)C[C@@H]2CN(C(=O)c3ccoc3)CC[C@@H]21 (some centres undefined) | 4
63 | CC(C)n1cc(C(=O)NCCN(C)C)c2n[nH]c(=O)c-2c1 | 9.1
64 | CN(C)C(=O)c1cnc2n1CCN(Cc1ccsc1)C2 | 54.89
65 | O=C(NCc1cc[nH]n1)NCC(c1ccco1)N1CCCC1 (centres undefined) | -4.1
66 | O=c1c2cc3c(cc2nnn1Cc1ccccc1Cl)OCCO3 | -15.25
67 | OCc1csc(N2CCCN(Cc3ccc(F)cc3)CC2)n1 | 36.28
68 | CC(=O)N1CCN(c2ccc3ccc(C(=O)NC4CCCC4)cn23)CC1 | -7.41
69 | c1ccc(-c2cccc(N3CCC(NCCc4cscn4)CC3)c2)cc1 | -8.16
